# Laboratory results: PubChem BioAssay (Tox21)
# A number with no mark means an inactive call. Records with an inconclusive call do not appear. Entries that show only a call come without a potency. Activity calls are given as the source filed them. The call rests on the fitted dose curve; in most records, active means well fitted curve in the direction sought with a large enough effect in the repeat runs; inconclusive means weak or mixed curves; inactive means no such curve, though single readings can be large; an effect the other way counts as inactive or inconclusive.
# Assays:
# [1] = qHTS RealTime-Glo MT Cell Viability Assay in HepG2 cells - 40 hour (AID 1224870); further: nearly all actives have a fitted effect of over 50% in size
# In short: (§1)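 HepG2 cells mixed with RealTime-Glo MT reagents (NanoLuc plus cell-permeant prosubstrate) were seeded at 600 cells/well, incubated 5 h at 37 C/5% CO2, then pinned with compounds in DMSO; nonlytic luminescence tracked viability during 40 h treatment.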
# [2] = A CellTox Green Cytotoxicity Assay to monitor cytotoxicity in HEK293 cells - 40 hour (AID 1224871); further: nearly all actives have a fitted effect of over 45% in size
# In short: (§2)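 Cells (HEK293, 600/well) and dye reagent are dispensed together. After 5 h at 37 C, 23 nL compound is pinned in. Plates stay at 37 C for 40 h with fluorescence read at 0h, 8h, 16h, 24h, 32h and 40h.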
# [3] = qHTS RealTime-Glo MT Cell Viability Assay in HepG2 cells - 8 hour (AID 1224873); further: nearly all actives have a fitted effect of over 55% in size
# In short: as §1
# [4] = A CellTox Green Cytotoxicity Assay to monitor cytotoxicity in HEK293 cells - 24 hour (AID 1224875); further: series mostly up to about 77 µM; nearly all actives have a fitted effect of over 45% in size
# In short: as §2
# [5] = qHTS RealTime-Glo MT Cell Viability Assay in HepG2 cells - 32 hour (AID 1224877); further: nearly all actives have a fitted effect of over 55% in size
# In short: (§3)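 Tox21 10K library screened in qHTS format on HepG2 cells carrying RealTime-Glo reagents. Compounds were added after a 5 h preincubation, and the luminescent signal from continuous culture was measured repeatedly during 40 h treatment.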
# [6] = A CellTox Green Cytotoxicity Assay to monitor cytotoxicity in HepG2 cells - 24 hour (AID 1224878); further: nearly all actives have a fitted effect of over 45% in size
# In short: (§4)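 Cells and non-lytic dye reagent are dispensed together (600 HepG2 cells/well) and incubated 5 h before DMSO compound transfer. Kinetic fluorescence is then recorded in the same wells during 40 h at 37 C.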
# [7] = A CellTox Green Cytotoxicity Assay to monitor cytotoxicity in HepG2 cells - 40 hour (AID 1224879); further: nearly all actives have a fitted effect of over 40% in size
# In short: as §4
# [8] = qHTS RealTime-Glo MT Cell Viability Assay in HEK293 cells - 0 hour (AID 1224880); further: top concentration of the series differs between compounds; nearly all actives have a fitted effect of over 45% in size
# In short: (§5)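 Real-time viability in HEK293: signal arises when living cells convert a prosubstrate for NanoLuc in the medium, so luminescence tracks viable cell number. Compound (23 nL, DMSO) added 5 h post-seeding; kinetic reads at 0–40 h, 37 C.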
# [9] = A CellTox Green Cytotoxicity Assay to monitor cytotoxicity in HEK293 cells - 32 hour (AID 1224881); further: nearly all actives have a fitted effect of over 40% in size
# In short: as §2
# [10] = A CellTox Green Cytotoxicity Assay to monitor cytotoxicity in HepG2 cells - 0 hour (AID 1224882); further: nearly all actives have a fitted effect of over 35% in size
# In short: as §4
# [11] = A CellTox Green Cytotoxicity Assay to monitor cytotoxicity in HepG2 cells - 32 hour (AID 1224883); further: nearly all actives have a fitted effect of over 50% in size
# In short: as §4
# [12] = A CellTox Green Cytotoxicity Assay to monitor cytotoxicity in HEK293 cells - 8 hour (AID 1224884); further: nearly all actives have a fitted effect of over 35% in size
# In short: as §2
# [13] = qHTS RealTime-Glo MT Cell Viability Assay in HepG2 cells - 16 hour (AID 1224885); further: nearly all actives have a fitted effect of over 50% in size
# In short: as §3
# [14] = A CellTox Green Cytotoxicity Assay to monitor cytotoxicity in HEK293 cells - 16 hour (AID 1224888); further: nearly all actives have a fitted effect of over 35% in size
# In short: as §2
# [15] = qHTS RealTime-Glo MT Cell Viability Assay in HepG2 cells - 0 hour (AID 1224889); further: nearly all actives have a fitted effect of over 50% in size
# In short: as §3
# [16] = qHTS RealTime-Glo MT Cell Viability Assay in HEK293 cells - 16 hour (AID 1224872)
# In short: (§6)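 Luminescence generated by NanoLuc from substrate produced by living HEK293 cells served as the viability signal. Each value reflects the reading at its stated time point during continuous 40 h compound exposure at 37 C.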
# [17] = qHTS RealTime-Glo MT Cell Viability Assay in HEK293 cells - 40 hour (AID 1224874); conditions: RealTime-Glo luminescence; max response: stronger effect = lower value; further: nearly all actives have a fitted effect of over 50% in size
# In short: as §5
# [18] = A CellTox Green Cytotoxicity Assay to monitor cytotoxicity in HepG2 cells - 16 hour (AID 1224876); further: nearly all actives have a fitted effect of over 45% in size
# In short: as §4
# [19] = qHTS RealTime-Glo MT Cell Viability Assay in HEK293 cells - 24 hour (AID 1224886)
# In short: as §6
# [20] = qHTS RealTime-Glo MT Cell Viability Assay in HEK293 cells - 8 hour (AID 1224887); further: nearly all actives have a fitted effect of over 50% in size; further: potency means the concentration at half of the fitted maximal effect; on activity change, negative = cytotoxicity: top concentration of the series differs between compounds
# In short: as §5
smiles,measurement,setting,value
COc1ccc(C(=O)c2ccc(C)cc2)c(O)c1,Potency,[1],inactive
same,Potency,[2],inactive
same,outcome,[3],inactive
same,Potency,[4],inactive
same,Potency,[5],inactive
same,Potency,[6],inactive
same,Potency,[7],inactive
same,Potency,[8],inactive
same,Potency,[9],inactive
same,Potency,[10],inactive
same,Potency,[11],inactive
same,Potency,[12],inactive
same,outcome,[13],inactive
same,Potency,[14],inactive
same,Potency,[15],inactive
Nc1ccc(C(=O)Oc2ccccc2)c(O)c1,Potency,[1],inactive
same,Potency,[16],inactive
same,outcome,[3],inactive
same,max response,[17],-15.9%
same,Potency,[4],inactive
same,Potency,[18],inactive
same,Potency,[5],inactive
same,Potency,[6],inactive
same,Potency,[7],inactive
same,Potency,[8],inactive
same,Potency,[9],inactive
same,Potency,[10],inactive
same,Potency,[11],inactive
same,Potency,[12],inactive
same,Potency,[19],inactive
same,Potency,[20],inactive
same,Potency,[14],inactive
same,Potency,[15],inactive
O=C(O)c1ccc2c(c1)nc(C(=O)NC1CCN(C3CC3)CC1)n2Cc1cc(-c2ccc(Cl)s2)on1,"activity change, negative = cytotoxic",[1],-1.55% [at 15.8 µM]
same,cytotoxicity increase,[2],-0.224% [at 15.8 µM]
same,"activity change, negative = cytotoxicity",[16],7.22% [at 15.8 µM]
same,max response,[17],-1.71%
same,activity change,[4],"1.12% [at 15.8 µM, stronger effect = higher value]"
same,"activity change, negative = cytotoxic",[5],-3.33% [at 15.8 µM]
same,cytotoxicity increase,[7],-6.87% [at 15.8 µM]
same,"activity change, negative = cytotoxicity",[8],-5.93% [at 15.8 µM]
same,cytotoxicity increase,[9],1.64% [at 15.8 µM]
same,cytotoxicity,[10],-4.38% [at 15.8 µM]
same,cytotoxicity increase,[11],-6.61% [at 15.8 µM]
same,cytotoxicity increase,[12],-5.24% [at 15.8 µM]
same,"activity change, negative = cytotoxic",[13],-5.36% [at 15.8 µM]
same,"activity change, negative = cytotoxicity",[19],0.501% [at 15.8 µM]
same,"activity change, negative = cytotoxicity",[20],8.44% [at 15.8 µM]
same,activity change,[14],"0.74% [at 15.8 µM, stronger effect = higher value]"
same,"activity change, negative = cytotoxicity",[15],-12.8% [at 15.8 µM]
CCCCOC(=O)C(C)Oc1ccc(Oc2ccc(C(F)(F)F)cn2)cc1 (centres undefined),Potency,[1],inactive
same,Potency,[2],inactive
same,outcome,[3],inactive
same,max response,[17],-1.23%
same,Potency,[4],inactive
same,Potency,[18],inactive
same,Potency,[5],inactive
same,Potency,[6],inactive
same,Potency,[7],inactive
same,Potency,[8],inactive
same,Potency,[9],inactive
same,Potency,[10],inactive
same,Potency,[11],inactive
same,Potency,[12],inactive
same,outcome,[13],inactive
same,Potency,[14],inactive
same,Potency,[15],inactive
Sc1nc(S)nc(S)n1,Potency,[1],inactive
same,Potency,[16],inactive
same,outcome,[3],inactive
same,max response,[17],5.08%
same,Potency,[4],inactive
same,Potency,[18],inactive
same,Potency,[5],inactive
same,Potency,[6],inactive
same,Potency,[7],inactive
same,Potency,[8],inactive
same,Potency,[9],inactive
same,Potency,[10],inactive
same,Potency,[11],inactive
same,Potency,[19],inactive
same,Potency,[20],inactive
same,Potency,[14],inactive
same,Potency,[15],inactive
O=C(OCCN1CCOCC1)c1cccnc1Nc1cccc(C(F)(F)F)c1,Potency,[1],inactive
same,Potency,[2],inactive
same,outcome,[3],inactive
same,Potency,[4],inactive
same,Potency,[18],inactive
same,Potency,[5],inactive
same,Potency,[6],inactive
same,Potency,[7],inactive
same,Potency,[8],inactive
same,Potency,[9],inactive
same,Potency,[10],inactive
same,Potency,[11],inactive
same,Potency,[12],inactive
same,outcome,[13],inactive
same,Potency,[20],inactive
same,Potency,[14],inactive
same,Potency,[15],inactive
O=C(Cl)c1ccc(F)c(Cl)c1,Potency,[1],inactive
same,Potency,[2],inactive
same,outcome,[3],inactive
same,max response,[17],35.2%
same,Potency,[4],inactive
same,Potency,[18],inactive
same,Potency,[5],inactive
same,Potency,[6],inactive
same,Potency,[7],inactive
same,Potency,[8],inactive
same,Potency,[9],inactive
same,Potency,[10],inactive
same,Potency,[11],inactive
same,Potency,[12],inactive
same,outcome,[13],inactive
same,Potency,[14],inactive
same,Potency,[15],inactive
OCCOc1cccc(OCCO)c1,Potency,[1],inactive
same,Potency,[2],inactive
same,Potency,[16],inactive
same,max response,[17],12.3%
same,Potency,[4],inactive
same,Potency,[18],inactive
same,Potency,[5],inactive
same,Potency,[6],inactive
same,Potency,[7],inactive
same,Potency,[8],inactive
same,Potency,[10],inactive
same,Potency,[11],inactive
same,Potency,[12],inactive
same,outcome,[13],inactive
same,Potency,[19],inactive
same,Potency,[20],inactive
same,Potency,[14],inactive
same,Potency,[15],inactive
N#C[C@@H]1CC(F)(F)CN1C(=O)CNC1CC2CCC(C1)N2c1ncccn1 (some centres undefined),Potency,[1],inactive
same,Potency,[2],inactive
same,Potency,[16],inactive
same,max response,[17],1.88%
same,Potency,[4],inactive
same,Potency,[18],inactive
same,Potency,[5],inactive
same,Potency,[7],inactive
same,Potency,[8],inactive
same,Potency,[9],inactive
same,Potency,[10],inactive
same,Potency,[11],inactive
same,Potency,[12],inactive
same,outcome,[13],inactive
same,Potency,[19],inactive
same,Potency,[20],inactive
same,Potency,[14],inactive
same,Potency,[15],inactive
O=C(OCCCCCOC(=O)c1ccccc1)c1ccccc1,Potency,[1],inactive
same,Potency,[2],inactive
same,Potency,[4],inactive
same,Potency,[18],inactive
same,Potency,[5],inactive
same,Potency,[7],inactive
same,Potency,[8],inactive
same,Potency,[9],inactive
same,Potency,[10],inactive
same,Potency,[11],inactive
same,Potency,[12],inactive
same,outcome,[13],inactive
same,Potency,[14],inactive
same,Potency,[15],inactive
CC1=C(C)C(=O)C(C(CCCCCC(=O)O)c2ccccc2)=C(C)C1=O (centres undefined),Potency,[1],inactive
same,Potency,[2],inactive
same,outcome,[3],inactive
same,max response,[17],3.36%
same,Potency,[4],inactive
same,Potency,[18],inactive
same,Potency,[5],inactive
same,Potency,[6],inactive
same,Potency,[7],inactive
same,Potency,[8],inactive
same,Potency,[9],inactive
same,Potency,[10],inactive
same,Potency,[11],inactive
same,outcome,[13],inactive
same,Potency,[19],inactive
same,Potency,[20],10.7 µM (active)
same,Potency,[14],inactive
O=C(O)COCC(=O)O,Potency,[1],inactive
same,Potency,[16],inactive
same,outcome,[3],inactive
same,max response,[17],-0.496%
same,Potency,[4],inactive
same,Potency,[18],inactive
same,Potency,[5],inactive
same,Potency,[6],inactive
same,Potency,[7],inactive
same,Potency,[8],inactive
same,Potency,[9],inactive
same,Potency,[10],inactive
same,Potency,[11],inactive
same,Potency,[12],inactive
same,outcome,[13],inactive
same,Potency,[19],inactive
same,Potency,[20],inactive
same,Potency,[14],inactive
same,Potency,[15],inactive
